DAX1 inh: inhibits human nuclear receptor DAX1. P51843. HEK293 Gal4-DAX1 luciferase reporter, luminescence. inhibition, % at 6.75 µM. hit rate 0.99% among 340,000. AID 504766;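 active = inhibition above the mean over all tested compounds plus 3 SD, cut at about 4.2% in these data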;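 note: 0% = DAX1-transfected cells with DMSO and 100% = empty-vector control cells with DMSO; inhibition shows as a rise in luminescence from relieved DAX1 repression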
HSF1 inhib: HSF1 inhibition; activity change, negative = inhibition, % at 7.5 µM (by protocol); hit rate 0.77% among 300,000; NIH3T3-HGL HSE-luciferase, MG132-induced, luminescence 8 h; hits give low values;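 active = more than half of replicate wells show activity change below -50%, luminescence cut by over half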;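 note: luciferase reports HSF-1 transcriptional activity via heat shock element; 0% = median of DMSO wells and -100% = zero luminescence signal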
HSP90 refold inh: blocks HSP90-mediated luciferase refolding in reticulocyte lysate; inhibition, % at 5.6 µM; hit rate 0.91% among 290,000; Rabbit reticulocyte lysate, luciferase refolding luminescence, 3 h;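 active = inhibition above the screen-wide mean plus 3 SD, computed separately per campaign, cut at about 16% in these data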;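 note: 0% = DMSO wells and 100% = 60 µM geldanamycin wells; inhibitors lower the luminescence because luciferase stays unfolded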
AHR activator: activators of human aryl hydrocarbon receptor. hit rate 2.5% among 320,000. activation, % at 5 µM. AHR-responsive luciferase reporter cells, luminescence. AID 2796. P35869; in the data active = activation above about 47%;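 note: 0% = vehicle wells and 100% = reference agonist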
Target sequence (P35869 whole entry, looked up): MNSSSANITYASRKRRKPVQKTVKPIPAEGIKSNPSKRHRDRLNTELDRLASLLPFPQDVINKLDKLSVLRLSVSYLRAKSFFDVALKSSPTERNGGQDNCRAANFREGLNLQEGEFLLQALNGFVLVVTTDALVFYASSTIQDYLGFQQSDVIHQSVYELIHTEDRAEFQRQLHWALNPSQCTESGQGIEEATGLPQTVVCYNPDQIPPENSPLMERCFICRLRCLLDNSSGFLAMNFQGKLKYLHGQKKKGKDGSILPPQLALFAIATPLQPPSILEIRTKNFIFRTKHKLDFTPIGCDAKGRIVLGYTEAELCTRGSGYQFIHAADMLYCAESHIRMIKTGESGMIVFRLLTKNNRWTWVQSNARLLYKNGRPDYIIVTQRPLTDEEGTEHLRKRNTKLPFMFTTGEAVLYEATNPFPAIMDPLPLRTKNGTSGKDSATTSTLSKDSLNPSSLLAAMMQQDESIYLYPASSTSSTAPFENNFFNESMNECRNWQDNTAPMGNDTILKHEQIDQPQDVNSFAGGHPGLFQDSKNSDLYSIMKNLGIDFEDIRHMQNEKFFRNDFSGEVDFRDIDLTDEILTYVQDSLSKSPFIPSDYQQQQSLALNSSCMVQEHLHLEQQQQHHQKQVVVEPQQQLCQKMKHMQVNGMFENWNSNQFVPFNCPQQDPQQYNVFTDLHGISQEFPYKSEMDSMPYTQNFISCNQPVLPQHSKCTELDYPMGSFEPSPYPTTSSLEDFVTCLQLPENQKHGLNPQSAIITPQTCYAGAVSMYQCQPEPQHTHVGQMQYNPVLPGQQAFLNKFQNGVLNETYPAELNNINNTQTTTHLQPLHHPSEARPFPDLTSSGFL
HSF-1 act: increases HSF-1 driven luciferase reporter signal. NIH3T3-HGL HSF-1 luciferase reporter, MG132, 8 h; 100% = twice DMSO control signal. activation, % at 9 µM. hit rate 1.7% among 300,000. AID 504408;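 active = mean replicate activation of at least 50% with a set share of replicates each reaching 50%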;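 note: 0% = median of the neutral control wells and 100% = twice that signal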
GAA850 FXN act: frataxin GAA850 promoter activation | HEK293 lucGAA850 FXN promoter luciferase reporter, 24 h; percent of 10 µM SAHA response | activation, % at 6 µM | hit rate 0.56% among 360,000;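 active = activation above the average of all compounds screened plus 3 SD, cutoff fixed separately per campaign, cut at about 7.5% in these data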;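 note: 0% = DMSO wells and 100% = 10 µM SAHA wells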
Active calls of the source: *; · = not tested or not shown. Hits are enriched below; roughly 5.9% of the tested compounds scored in any of these assays.

SMILES	DAX1 inh	HSF1 inhib	HSP90 refold inh	AHR activator	HSF-1 act	GAA850 FXN act
O=C1/C(=C\c2ccc(Br)o2)Cc2ccccc21	0.6	16.0	-2.4	19.0	59.4*	3.3
COc1ccc(C2CC(c3ccccc3C)n3nc(N)nc3N2)cc1 (stereo unspecified)	5.1*	-5.1	-1.5	3.0	-8.9	0.9
O=C(N/N=C\c1ccc(Cl)s1)C1COc2ccccc2O1 (stereo unspecified)	1.1	1.6	-0.2	0.5	-6.8	0.2
O=C(Nc1ccc(F)cc1)c1c(Cl)nc2ccccn12	0.5	11.6	0.2	57.6*	25.2	1.4
Clc1ccc(OCc2nc3ccccc3[nH]2)cc1	1.8	42.8	1.0	-3.3	77.3*	6.0
COc1ccccc1NCC(=O)N/N=C(\C)c1ccc(Br)s1	-2.0	8.0	-1.2	36.9	6.8	0.9
Cc1cc2c(c(C)c1CCO)C(=O)[C@H](C)C2	4.7*	·	·	2.3	·	1.1
Cc1cc2nc3c(=O)n(CCc4ccccc4)c(=O)[nH]c3nc2cc1N	-0.9	20.1	1.0	8.2	59.0*	1.5
OC[C@@H]1CN(Cc2ccc(F)cc2)C[C@H](n2cnc3c(N4CCN(c5ccccc5)CC4)ncnc32)O1	·	·	·	·	·	-1.8
N=C1C(=O)OCC1c1ccccc1NC(=O)Nc1ccccc1 (stereo unspecified)	7.1*	0.1	2.1	15.0	8.3	2.1
CCOc1c(C)cnc2c1c(=O)n(Cc1c(F)cccc1Cl)c(=O)n2C	-0.1	1.1	-7.1	1.1	-6.4	1.4
CCOC(=O)c1c(C)[nH]c(C)c1S(=O)(=O)NCC1CCN(Cc2cccc(F)c2)CC1	1.6	-1.2	0.2	2.8	2.1	3.3
O=C1c2ccc(Oc3cccc([N+](=O)[O-])c3)cc2C(=O)N1c1ccccn1	-0.2	-1.4	1.4	2.3	18.9	1.5
CC(OC(=O)c1ccc(CN2CCCC2=O)cc1)C(=O)Nc1ccc(Cl)cc1 (stereo unspecified)	0.6	·	·	0.1	·	2.0
Cc1ccc(N/C=C(\C#N)c2ccc(OCCCF)cc2)cc1	1.0	11.1	-0.1	53.5*	11.4	0.6
CC(C)C[C@@H](CSc1ccc(Br)cc1)N1CCN(CC(C)C)CCC1=O	-1.6	-4.7	·	3.1	-20.4	-0.8
CNc1ccc(S(=O)(=O)NCC(=O)NCCCc2ccccc2)cc1[N+](=O)[O-]	-0.1	1.1	4.0	3.9	2.1	0.4
O=C1CNC(=O)/C(=C/c2ccco2)N1	4.4*	-5.6	1.8	0.3	14.2	1.6
COc1ccc(S(=O)(=O)Nc2c(O)ccc3ccccc23)cc1OC	2.7	-17.2	·	60.5*	-13.6	0.4
O=C(c1ccc(-c2ccccc2Cl)o1)N1CCC1	0.8	·	·	·	·	2.6
O=C(Nc1ccc(Cl)cc1)Nc1csc([N+](=O)[O-])c1	·	62.8	1.1	7.6	84.3*	-5.2
CC1CN(C(=O)CCC(=O)NCc2ccccc2)c2cc(Cl)ccc2O1 (stereo unspecified)	2.2	3.4	66.8*	-1.2	6.0	-1.6
Cn1c(-c2ccccc2F)cc2onc(-c3ccccc3)c2c1=O	5.5*	·	·	-9.5	·	1.6
O=[N+]([O-])c1cccc(-n2nnnc2CNCc2ccccc2)c1	5.7*	0.1	-0.7	-3.6	11.3	0.2
COc1ccc(-n2c(Cc3cccn3C)nnc2SCC(=O)NCc2ccco2)cc1	0.7	-2.2	-6.8	66.2*	7.9	-0.4
SMILES	DAX1 inh	HSF1 inhib	HSP90 refold inh	AHR activator	HSF-1 act	GAA850 FXN act
N#CC12COC3(CCCCC3C1(C#N)C#N)OC2=N (stereo unspecified)	2.5	-3.6	0.5	5.2	1.6	0.3
Cc1onc(-c2ccccc2Cl)c1C(=O)Nc1ccc(-c2cn3cccnc3n2)cc1	-2.7	-4.3	0.0	2.9	-1.7	-3.2
N#CC1(Nc2ccc(Br)cc2)CCCC1	-0.5	·	·	·	·	-1.7
CC(C)Cc1nnc(NC(=O)CCC(=O)N2CCN(C3CCCC3)CC2)s1	1.4	-8.7	3.6	0.4	-6.9	-1.3
Cc1ccc(CNc2nc3ccc(C)cc3n3cnnc23)cc1	-0.4	10.7	-2.2	-2.0	26.6	1.6
Cc1nc(Nc2ccccc2F)c2oc3ccccc3c2n1	0.3	7.2	-3.8	55.9*	26.8	2.2
O=C(CCS(=O)(=O)c1ccccc1)N(CCCN1CCOCC1)c1nc2c(F)cccc2s1	-0.6	140.7	·	6.0	161.4*	4.8
CCN(CC)C(=S)SCC(=O)c1ccc(F)cc1	1.8	43.0	0.6	2.6	65.9*	6.6
CCOc1ccc2[nH]c3c(N4CCC5(CC4)OCCO5)ncnc3c2c1	·	-1.8	3.0	71.2*	27.8	·
On1c(-c2ccccc2)nc2ccc(Cl)cc21	1.2	32.2	-1.9	3.7	54.3*	2.2
CS(=O)(=O)c1ccc(-c2sc3ccccc3c2C#CCCO)cc1	-0.9	·	·	6.2	·	0.9
COc1ccc(C2=Nn3c(nnc3-c3ccncc3)SC2)cc1OC	0.2	3.6	3.5	24.4	8.8	6.9
C[C@@H]1CN([C@H](C)CO)C(=O)CCCn2cc(nn2)CO[C@H]1CN(C)C(=O)Nc1ccccc1F	1.6	·	·	·	·	-0.5
CCOc1cc(OCC)cc(C(=O)Nc2cccnc2)c1	-0.4	18.2	0.5	40.1	58.8*	1.5
Cc1ccc(S(=O)(=O)Nc2cccc3ncccc23)cc1	0.7	1.4	1.0	2.7	4.5	0.7
COc1ccc(CCNC(=O)c2cc(COc3c(C)cccc3C)on2)c(OC)c1	0.5	18.2	6.3	1.2	56.0*	-0.2
Cc1ccc(Cl)cc1NC(=O)CCC(=O)Nc1cc(Cl)ccc1C	-0.4	2.8	3.0	1.8	2.0	1.3
C=CCn1c(NCc2ccccc2)nc2ccccc21	7.1*	4.6	1.2	11.2	18.9	1.6
COc1ccc(S(=O)(=O)Nc2cc3c4c(oc3c3ccccc23)CCCC4=O)cc1	-3.1	39.0	4.4	47.7*	56.4*	-5.0
CCCCN(C(=O)c1ccc(S(=O)(=O)N(CC)CC)cc1)c1c(N)n(CCC)c(=O)[nH]c1=O	-0.4	-7.4	-0.1	-2.3	-14.5	0.3
O=C(N/N=C/c1ccc([N+](=O)[O-])o1)C1CCCC1	-1.3	19.1	4.4	9.8	23.7	7.2
Cc1ccc(/C=C2\SC(N3CCCC3)=NC2=O)cc1	·	6.2	-0.9	4.8	23.9	·
O=C(O)CNC(=O)c1ccc(Oc2c(F)c(F)c(Oc3ccc(C(=O)NCC(=O)O)cc3)c(F)c2F)cc1	1.1	-1.0	-3.0	-5.6	31.6	0.2
CCOC(=O)C1CCN(c2cc(=O)n(-c3ccccc3Cl)c(=O)[nH]2)CC1	4.2*	-4.6	-1.3	-0.2	-3.0	-0.2
CCn1nc(NC(=O)c2cccnc2)c2cc3ccccc3nc21	-3.1	-9.2	1.6	63.7*	-11.4	-2.9
CCOc1ccccc1O[C@H](c1ccccc1)[C@H]1CNCCO1	-1.3	0.3	·	-1.0	-17.3	-6.9
